Source: PubChem BioAssay (National Center for Advancing Translational Sciences (NCATS))
TDP1 cell CPT – growth inhibition of DT40 Tdp1-/-;hTDP1 cells with camptothecin (screen for TDP1 inhibitors); chicken DT40 Tdp1-/-;hTDP1 cells + 20 nM CPT, ATP luminescence, 48 h; 12% of 420,000 active; Potency, µM (titrated, usually from 46.2 µM), inactives show at the top dose activity change, negative = growth inhibition, usual class: inhibitors; note: potency is the fitted concentration of half-maximal effect; nearly all actives have a fitted effect of over 55% in size
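Chicken DT40 Tdp1-/- cells stably complemented with human TDP1 were seeded at 400 cells/well in medium containing 20 nM camptothecin, exposed to pin-transferred compounds, and grown at 37 °C for at least 48 hr. Viability was read as ATP luminescence.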
RORgamma inh – blocks mouse ROR gamma transcriptional activity | Drosophila S2 Gal4-RORgamma UAS-luciferase reporter, 20 h | Potency, µM (doses to about 53.6 µM), for inactives: top-dose activity change, negative = inhibition, hits mostly inhibitors | 5.4% of 310,000 active; note: potency is the fitted concentration of half-maximal effect; nearly all actives have a fitted effect of over 60% in size
Target sequence (P51450 whole entry, looked up, the tested form may be a part): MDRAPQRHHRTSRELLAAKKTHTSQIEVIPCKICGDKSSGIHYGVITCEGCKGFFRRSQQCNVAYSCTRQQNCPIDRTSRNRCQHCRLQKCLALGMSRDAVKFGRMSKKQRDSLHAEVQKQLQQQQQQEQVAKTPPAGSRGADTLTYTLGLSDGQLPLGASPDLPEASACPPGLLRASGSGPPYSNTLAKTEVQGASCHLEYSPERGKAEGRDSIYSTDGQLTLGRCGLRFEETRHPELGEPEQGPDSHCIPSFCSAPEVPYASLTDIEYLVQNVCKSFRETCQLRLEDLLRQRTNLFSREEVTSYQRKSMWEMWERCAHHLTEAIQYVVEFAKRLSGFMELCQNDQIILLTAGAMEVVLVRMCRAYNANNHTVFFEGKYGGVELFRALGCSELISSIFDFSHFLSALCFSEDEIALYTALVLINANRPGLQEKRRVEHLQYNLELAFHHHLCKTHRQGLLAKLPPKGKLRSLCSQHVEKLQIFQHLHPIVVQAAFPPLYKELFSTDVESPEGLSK
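Drosophila Schneider cells stably carrying a metallothionein-driven Gal4 DBD–ROR gamma fusion and a UAS-Photinus luciferase reporter were exposed to compound for 1 hr, then induced with copper sulfate (700 uM final) for 20 hr at ambient temperature before luminescence reading.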
Gal4-VP16 FLuc – Gal4-VP16 reporter inhibition counter-screen | Drosophila S2 Gal4-VP16 UAS-luciferase, luminescence, 20 h | Potency, µM (titrated, usually from 53.6 µM), without a hit: at the top dose activity, negative = inhibition, most hits filed as inhibitors | 3.5% of 310,000 active | AID 2546;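 note: Gal4-VP16 expression switched on by copper sulfate through the metallothionein promoter; potency is the fitted concentration of half-maximal effect; nearly all actives have a fitted effect of over 50% in size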
IL1B secr inh – blocks inflammasome-driven IL-1 beta release; activity change, % at 57.5 µM; THP-1 LPS/ATP IL-1B secretion, AlphaLISA, 16 h; active compounds read low; 4.7% of 360,000 active; in the data active = activity change below about -50%; inconclusive = mostly about -30% to -49%
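Secreted IL-1B measured by AlphaLISA bead assay after 16 h compound exposure of THP-1 cells; compounds (final up to 57.5 uM) added 1 h before LPS (250 ng/mL) and ATP (1.25 mM) stimulation; lower signal means less secretion.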
TDP1 cell noCPT – qHTS for Inhibitors of human tyrosyl-DNA phosphodiesterase 1 (TDP1): qHTS in cells in absence of CPT; DT40 Tdp1-/- hTDP1 cells, no CPT, ATP luminescence, 48 h; Potency, µM (top dose mostly 46.2 µM), for the others: at the highest dose activity change, negative = growth inhibition, hits mostly inhibitors; 15% of 420,000 active; AID 686978, 2013; note: potency is the fitted concentration of half-maximal effect; nearly all actives have a fitted effect of over 55% in size
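No-CPT arm: Tdp1-/-;hTDP1 DT40 cells (400/well) plus compounds, incubated ≥48 hr at 37 °C. Readout CellTiter-Glo luminescence.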
ELG1 DNA repair – inhibitors of ELG1-dependent DNA repair in HEK293T cells. 2.3% of 330,000 active. HEK293T ELG1-luciferase reporter, luminescence, 16 h; DNA damage induced by 5-fluorouridine. Potency, µM (top dose mostly 46.1 µM), without a hit: at the highest dose activity change, negative = inhibition, actives largely listed as inhibitors. AID 504467; note: potency is the fitted concentration of half-maximal effect; nearly all actives have a fitted effect of over 55% in size
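Overnight (16 hr) co-exposure of 2,000 cells/well to 5-fluorouridine and compound at 37 °C preceded detection. Luciferase was quantified via ONE-Glo luminescence; loss of signal denotes inhibition.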
* marks the source's active call; other numbers are inactive results; ? = inconclusive; . = not tested or not shown; [ ] = dose if it differs, or a comment. Shown are actives, neighbours in structure and some others; about 21% of the full set was active somewhere. Unless noted, calls come from the whole dose curve; as a rule, active = well fitted curve in the direction sought with a large enough effect; inconclusive = small, poorly fitted or top-dose-only effect, or another doubt; inactive = no such curve, though single readings can be large; an effect the other way counts as inactive or inconclusive. % is set by controls: 0 for no effect and ±100 for the full control effect.

SMILES	TDP1 cell CPT	RORgamma inh	Gal4-VP16 FLuc	IL1B secr inh	TDP1 cell noCPT	ELG1 DNA repair
Cc1nn(CC(=O)NC(C)C(C)C)c(C)c1S(=O)(=O)N1CCCCC1 (stereo not given)	1.8%	.	.	8.6	2.3%	?
Cc1sc2ccc3sccc3c2[n+]1C	8.2µM*	4.9%	-18.1%	-95.1*	20.6µM*	?
CCCOC(=O)/C(=C\C=C\c1ccco1)NC(=O)c1ccccc1	13µM*	7.8%	-0.5%	-14.5	20.6µM*	13.7%
CC(=O)NCCC1CCN(C(=O)C2CCC(=O)N(C3CCCC3)C2)CC1 (stereo not given)	-0.3%	-0.9%	-1.9%	6.0	5.6%	2.2%
O=C(NCc1ccccn1)C(=O)NCC1OCCN1S(=O)(=O)c1ccc(Br)cc1 (stereo not given)	-7.1%	33.7%	25.1µM*	6.7	-12.0%	?
CCc1ccc(S(=O)(=O)Nc2cc3c(cc2C)n(C)c(=O)n3C)cc1	5.17µM*	?	7.08µM*	28.6	2.91µM*	?
O=c1c(-c2ccc(F)cc2)nc2cnc(Nc3ccccc3)nc2n1C1CC1	1.6%	7.9%	-17.7%	.	-4.3%	.
Cc1cc(C)c(NC(=O)c2ccccc2CCc2ccccc2)c(C)c1	18.4µM*	-0.4%	-12.5%	12.7	?	17.5%
Cc1cccc(NC(=O)CCCn2c(C)c3cnn(-c4ccccc4)c(=O)c3c2C)c1C	20.6µM*	.	.	.	?	.
CN(C)c1oc(/C=C/c2ccc(F)cc2)nc1C#N	-22.1%	.	.	.	-18.3%	.
Cc1ccc(C(=O)NC(=S)NNC(=O)CC#N)cc1	0.5%	10µM*	3.1%	0.0	1.2%	6.6%
COCCNc1oc(/C=C/c2ccccc2OC)nc1S(=O)(=O)c1ccccc1	?	?	-13.1%	0.0	?	10.3µM*
COc1ccc(-c2cc3ccc(O)c(CN4CCC(C)CC4)c3oc2=O)cc1OC	-17.3%	.	.	.	?	.
O=C(/C=C/[C@H]1O[C@@H](n2ccc(=O)[nH]c2=O)[C@H](O)[C@@H]1O)NCc1ccco1	-2.2%	.	.	8.8	-2.3%	.
Cc1cc(C)n(-c2nnc3c4ccccc4n(C)c3n2)n1	-12.1%	3.16µM*	?	-4.7	?	?
COc1ccc(S(=O)(=O)N(C)C)cc1NC(=O)COC(=O)C1CC1	1.1%	.	.	0.0	10.6%	14.6%
c1ccc(-c2ccc(-c3ccncn3)cc2)cc1	-3.9%	.	.	35.1	-19.2%	.
CN(Cc1ccccc1)C(=O)Cn1nnc(-c2ccccc2)c1COc1ccccc1	?	.	.	-26.0	20.6µM*	.
N#Cc1c(C(F)(F)F)cc(-c2ccccc2)nc1SCCN1CCOCC1	20.6µM*	19.6%	0.0%	-15.8	?	?
CCOc1ccc(S(=O)(=O)N2CCN(C(=O)c3oc4ccc(OC)cc4c3C)CC2)cc1	?	.	.	?	?	20.6µM*
COC(=O)c1ccc(NC(=O)CCNS(=O)(=O)c2cccc3nsnc23)cc1	-6.4%	.	.	.	-1.7%	.
COc1ccc(CN2CCC2(C)C(=O)Nc2cccc(NS(C)(=O)=O)c2)c2ccccc12 (stereo not given)	?	.	.	-3.9	?	.
CCC(=O)N1CCc2cc(S(=O)(=O)NC(C(=O)NCCc3ccc(OC)c(OC)c3)C(C)C)ccc21 (stereo not given)	-4.5%	.	.	.	-3.7%	.
Cc1cnc(CNC(=O)c2csc(COCCO)n2)cn1	5.5%	.	.	26.1	5.3%	.
COc1cccc(C(=O)C2CCCN(CC3=Cc4cc(OC)ccc4OC3)C2)c1 (stereo not given)	?	31.7%	-4.4%	-89.3*	-23.7%	?
SMILES	TDP1 cell CPT	RORgamma inh	Gal4-VP16 FLuc	IL1B secr inh	TDP1 cell noCPT	ELG1 DNA repair
O=C(CCS(=O)(=O)c1ccc(Cl)cc1)N1CCCc2ccccc21	-26.8%	.	.	-7.5	-14.7%	.
CCOC(=O)C(=Cc1ccc(F)cc1)C(=O)OCC	.	10µM*	?	.	.	?
O=C(C1=NOC2(C1)C(=O)Nc1ccccc12)N1CCOCC1 (stereo not given)	-0.9%	.	.	15.3	-13.6%	.
CCCCN(CCC#N)c1ccc(/C=C/c2ccnc3ccccc23)cc1	10µM*	.	.	.	10µM*	.
Cc1nc2nc(NC(=O)C(C)(C)C)[nH]n2c(=O)c1Cc1ccccc1	0.0%	.	.	.	-2.0%	.
CC1CCCC(NC(=O)c2ccc(F)c(S(=O)(=O)N3CCOCC3)c2)C1C (stereo not given)	?	.	.	9.0	?	-19.4%
COc1ccccc1-n1c(-c2cc(-c3ccc(F)cc3)n[nH]2)n[nH]c1=S	-10.5%	7.94µM*	-3.3%	21.2	?	-14.4%
CCOC(=O)N1CCN(C(=O)c2ccc3c(=O)n(-c4ccc(OC)cc4OC)c(=S)[nH]c3c2)CC1	-28.1%	-18.2%	0.6%	-0.5	?	0.0%
COc1ccccc1CCNC(=O)C(=O)NCC1OCCN1S(=O)(=O)c1ccc(OC)c(OC)c1 (stereo not given)	?	-3.1%	-1.0%	-23.8	-27.5%	20.6µM*
Cn1c(/N=C(\N)c2ccccc2)nc2ccccc21	?	.	.	32.7	?	.
COc1cccc(CNC(=O)CCn2ccc3cc(S(=O)(=O)N4CCCC4)ccc32)c1	?	5.6%	23.1%	15.3	?	4.3%
Cc1sc2nc(CN(Cc3ccccc3)C(=O)NC3CCCCC3)[nH]c(=O)c2c1C	20.6µM*	.	.	?	18.4µM*	.
CCN(C(=O)c1ccc(NC(=O)C2CCCCC2C(=O)O)cc1)c1ccccc1 (stereo not given)	14.2%	.	.	16.7	-3.0%	.
O=C(c1cccc(S(=O)(=O)N2CCCC2)c1)N1CCOCC1	-7.1%	.	.	-5.2	15.8%	14.3%
